From PubChem
Rab9 promoter act = qHTS Assay for Rab9 Promoter Activators | Huh7 Rab9 promoter-luciferase reporter, luminescence, 24 h | Potency, µM (titrated, usually from 9.22 µM), usual class: activators | 320,000 tested, 2.8% active | AID 485297, 2010; also: nearly all actives have a fitted effect of over 60% in size
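Luminescence from Amplite-detected luciferase (10 minutes, ambient) reports Rab9 promoter activation. Before that, stable Rab9-luciferase Huh7 cells (1500/well, reduced-serum OP-MEM I plus 10% FBS) were exposed to compound for 24 hours at 37C.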
FLuc counter = qHTS profiling assay for firefly luciferase inhibitor/activator using purifed enzyme and Km concentrations of substrates (counterscreen for miR-21 project) | Potency, µM (series often up to 57.5 µM), actives largely listed as inhibitors | purified FLuc, Km substrates, luminescence inhibition | 360,000 tested, 6.9% active | Luciferin 4-monooxygenase (Photinus pyralis), P08659; also: nearly all actives have a fitted effect of over 55% in size
Target sequence (P08659 whole entry, looked up): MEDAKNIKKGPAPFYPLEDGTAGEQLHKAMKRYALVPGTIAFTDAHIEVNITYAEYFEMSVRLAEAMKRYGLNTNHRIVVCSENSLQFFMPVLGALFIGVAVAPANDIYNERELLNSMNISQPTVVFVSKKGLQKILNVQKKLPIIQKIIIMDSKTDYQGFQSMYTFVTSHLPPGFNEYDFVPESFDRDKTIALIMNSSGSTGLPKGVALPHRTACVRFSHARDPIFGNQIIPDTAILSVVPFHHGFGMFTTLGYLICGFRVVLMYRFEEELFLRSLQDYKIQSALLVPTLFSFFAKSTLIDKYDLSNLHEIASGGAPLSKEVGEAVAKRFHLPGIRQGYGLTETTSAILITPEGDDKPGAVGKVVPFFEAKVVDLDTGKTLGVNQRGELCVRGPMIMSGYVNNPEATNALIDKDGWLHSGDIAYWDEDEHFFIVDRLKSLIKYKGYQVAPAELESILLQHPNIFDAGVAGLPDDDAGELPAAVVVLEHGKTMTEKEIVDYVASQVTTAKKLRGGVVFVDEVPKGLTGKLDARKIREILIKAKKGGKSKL
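Purified P. pyralis luciferase (10nM final) with 10uM D-luciferin and 10uM ATP (Km levels) in 50mM Tris acetate pH 7.5, 10mM Mg acetate, 0.01% Tween-20, 0.05% BSA; qHTS 6-point titration, ~60 µM downward; luminescence read.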
ELG1 genotox = qHTS screen for small molecules that induce genotoxicity in human embryonic kidney (HEK293T) cells expressing luciferase-tagged ELG1; Potency, µM (titrated, usually from 46 µM), hits mostly activators; AID 504466, 2011; HEK293T ELG1-luciferase reporter, luminescence, 16 h; 330,000 tested, 1.3% active; also: nearly all actives have a fitted effect of over 60% in size
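ELG1-luciferase HEK293T cells, 2,000/well; compound pinned in; 16 hr, 37 °C, 5% CO2; ONE-Glo, 30 min RT; luminescence on CCD imager.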
ELG1 repair inh = qHTS screen for small molecules that inhibit ELG1-dependent DNA repair in human embryonic kidney (HEK293T) cells expressing luciferase-tagged ELG1; HEK293T ELG1-luciferase reporter, luminescence, 16 h; DNA damage induced by 5-fluorouridine; Potency, µM (top dose mostly 46.1 µM), hits mostly inhibitors; 330,000 tested, 2.3% active; AID 504467, 2011; also: nearly all actives have a fitted effect of over 55% in size
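Luminescence from the luciferase reporter, measured 30 min after ONE-Glo reagent at room temperature, was the read-out. Beforehand, 2,000 cells per well were exposed for 16 hr at 37 °C to 5-fluorouridine together with compound or vehicle.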
SMN2 splice enh = qHTS Assay for Enhancers of SMN2 Splice Variant Expression. HEK293 SMN2-luciferase splicing reporter, luminescence, 30-36 h. Potency, µM (top dose mostly 46.1 µM), most hits filed as activators. 210,000 tested, 2.8% active; also: nearly all actives have a fitted effect of over 55% in size
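HEK293 cells carry an SMN2 […]–luciferase reporter in which exon 7 inclusion puts luciferase in frame. Cells were plated 10-12 h before compound addition, then incubated 30-36 h at 37C. ONE-Glo luminescence was read; sodium butyrate at 4.5 mM final served as control.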
NPC1 promoter act = qHTS Assay for NPC1 Promoter Activators | 320,000 tested, 2.4% active | Huh7 NPC1 promoter luciferase reporter, 24 h | AID 485313, 2010 | Potency, µM (highest dose often 9.22 µM), actives largely listed as activators; also: nearly all actives have a fitted effect of over 60% in size
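NPC1 promoter–luciferase Huh7 cells; 24 h compound; luminescence.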
A number is an active result; - = inactive; ? = inconclusive; . = not tested or not shown. Only some compounds are listed: those with a hit (about 9.2% of all), similar ones and a draw of the others. Calls follow the shape of the dose curve; as a rule, active = well fitted curve in the direction sought with a large enough effect; inconclusive = small, poorly fitted or top-dose-only effect, or another doubt; inactive = no such curve, though single readings can be large; an effect the other way counts as inactive or inconclusive.

SMILES	Rab9 promoter act	FLuc counter	ELG1 genotox	ELG1 repair inh	SMN2 splice enh	NPC1 promoter act
COc1ccc(CC(=O)N(CCC2=CCCCC2)c2c(N)n(Cc3ccccc3)c(=O)[nH]c2=O)cc1OC	-	-	-	-	.	-
CCOc1ccccc1NC(=O)CN1C(=O)CC(c2ccc(C)c(C)c2)=Nc2ccccc21	.	27µM	.	.	.	.
CCOc1ccc(-c2cc(C(=O)NCc3ccccc3)c3c(-c4ccc(CC)cc4)[nH]nc3n2)cc1	.	-	.	.	.	.
COc1ccc(NS(=O)(=O)c2cccc(NC(=O)COc3ccc(OC)cc3)c2)cc1	-	17µM	-	?	.	-
c1ccc(Nc2nc(CSc3ncn[nH]3)cs2)cc1	?	15µM	-	?	-	?
COc1cc(C(=O)NC(=S)Nc2ccccc2[N+](=O)[O-])cc(OC)c1OC	-	-	-	6.51µM	-	-
COc1ccc(-c2noc(CSc3ccccc3)n2)cc1OC	4µM	13µM	-	?	.	?
CC1CN(C(=O)c2cccc(COc3ccccc3Cl)c2)CC(C)O1 (stereo not given)	?	15µM	?	?	11µM	3.5µM
COc1cccc(C(=O)Nc2ccc(NC(C)=O)cn2)c1	?	21.3µM	?	?	?	?
CCOc1ccc(NC(=O)CN(C)C(=O)c2ccccc2OCc2cccc(C)c2)cc1OCC	-	-	-	10µM	.	-
Cc1ccc(C)c(Cn2nnc3c(=O)[nH]c(C(=O)NCc4ccco4)nc32)c1	-	-	-	-	-	-
CCOc1ccc(NC(=O)/C=C\C(=O)N(c2ccc(C(C)C)cc2)C(C(=O)NCc2ccco2)c2ccc(F)cc2)cc1 (stereo not given)	.	-	.	.	.	.
CC(C)C(=O)Nc1nc2ccc(S(C)(=O)=O)cc2s1	-	?	-	-	-	-
CS(=O)(=O)Nc1ccc(-c2nc3ccccc3s2)cc1	.	1.1µM	.	.	.	.
CSc1nc2c(sc3ccccc32)c(=O)n1Cc1ccc(C)cc1	.	-	.	.	.	.
Cc1cccc(NC(=O)c2cc(-c3cc(C)cc(C)c3O)n[nH]2)c1	-	?	-	-	.	-
COc1ccc(-c2ccc3c(N)c(C(=O)Nc4cccc(C)c4)sc3n2)cc1	.	-	.	.	1.78µM	.
CCOc1ccccc1CNCc1cccn1-c1nnc(N2CCN(c3ccccc3)CC2)s1	.	-	.	.	.	.
COC(=O)c1cc(NC(=O)CCc2c(C)nc3nc(C)nn3c2C)cc(C(=O)OC)c1	.	-	.	.	-	.
Cc1ccc(C)c(Cn2c(C3CC(=O)N(c4ccccc4C)C3)nc3ccccc32)c1 (stereo not given)	.	-	.	.	.	.
COc1ccc(C(=O)c2cn(CC(=O)Nc3ccc4c(c3)OCO4)c3ccc(OC)cc3c2=O)cc1	.	-	.	.	-	.
CC(C)(O)CCC(C)(C)O	-	-	-	-	-	-
Cc1cccc(-c2noc(CCc3ccccc3)n2)c1	2.8µM	12µM	?	?	-	?
O=C(N/N=C/c1cc(Cl)cc([N+](=O)[O-])c1O)c1cc(-c2ccccn2)nc2ccccc12	-	21µM	-	?	.	-
COc1cccc(Cc2nc3ccccc3nc2SCC(=O)N2CCCc3ccccc32)c1	.	-	.	.	.	.
SMILES	Rab9 promoter act	FLuc counter	ELG1 genotox	ELG1 repair inh	SMN2 splice enh	NPC1 promoter act
Cn1cnnc1Sc1ccc(C(F)(F)F)cc1[N+](=O)[O-]	-	-	-	8.2µM	-	-
c1cncc(-c2nc3ccccc3s2)c1	?	21.3µM	?	?	.	?
Fc1ccc(-n2nnc(-c3ccccc3Cl)n2)cc1	-	-	-	-	.	-
COc1cccc(C(=O)Nc2nnc(Cc3ccc(OC)c(OC)c3)s2)c1	-	-	-	-	.	-
Cc1ccc(C(=O)/C=C2\NCCNC2=O)cc1	0.891µM	5.36µM	?	?	2.82µM	1.41µM
O=C(Nc1ccc(Cl)cn1)C1CCN(c2ncnc3c2nc2n3CCCCC2)CC1	-	-	-	2.1µM	.	-
CC1CCN(c2ccc(-c3cccc(NC(=O)C(F)(F)F)c3)nn2)CC1	0.32µM	0.24µM	0.13µM	?	.	?
CC(=O)Nc1ccc(N/C=C/C(=O)c2ccc(C)cc2)cc1	-	-	-	?	.	?
O=C1C(Cl)=C(NCCN2CCCCC2)C(=O)c2ccccc21	-	-	-	20.6µM	-	-
COc1ccc(-n2cccc2C=O)cc1	-	-	-	-	-	-
Cc1ccccc1C(=O)N1CCC(C(=O)Nc2ccc(S(=O)(=O)N3CCCCC3)cc2)CC1	-	-	-	14.6µM	.	-
c1ccc(Sc2ncnc3c2oc2ccccc23)cc1	?	8.5µM	?	?	?	?
Cc1ccc(-c2noc(C3CCN(C(=O)Nc4ccc(C#N)cc4)CC3)n2)o1	-	-	-	26µM	-	-
CC(C)(C)c1ccc(C(=O)Nc2ccc(NC(=O)c3ccc(Cl)c(Cl)c3)cc2)cc1	.	-	.	.	-	.
CCOc1ccc(OCc2cccc(C(=O)N3CCCCCC3)c2)cc1	0.28µM	0.54µM	?	?	1.8µM	0.32µM
COC(=O)c1cc(C)nc2c1C(=O)C(=O)C=C2N1CCOCC1	-	-	-	5.2µM	.	-
Cc1oc(-c2ccccc2)nc1CSc1nnc(C)n2c1cc1sccc12	.	-	.	.	.	.
Fc1cccc2sc(Nc3nnc(-c4ccccc4)o3)nc12	3.16µM	3.01µM	?	?	3.16µM	2.51µM
O=C(COC(=O)CNC(=O)c1ccc(F)cc1)Nc1cccc(S(=O)(=O)N2CCCC2)c1	-	-	-	-	.	-
CCc1ccc(CNC(=O)c2ccc(-n3c(C)cc4c3CCC(C)C4)cc2)cc1 (stereo not given)	.	-	.	.	.	.
Cn1c(/C(C#N)=C(\O)c2cccc(F)c2)nc2ccccc21	-	-	?	-	.	-
Clc1ccccc1CSc1ncn(-c2ccccc2)n1	?	7.6µM	?	?	22µM	3.5µM
CC(=O)c1cccc(Nc2nc(-c3ccccc3)nc3ccccc23)c1	-	-	-	23µM	.	-
Cc1ccc(Sc2c(C)nn(C(C)(C)C)c2OC(=O)C(C)(C)C)cc1	.	-	.	.	-	.
CCC1(c2ccccc2)NC(=O)N(CC(=O)Nc2ccc3c(C)cc(=O)oc3c2)C1=O (stereo not given)	-	-	-	-	.	-
SMILES	Rab9 promoter act	FLuc counter	ELG1 genotox	ELG1 repair inh	SMN2 splice enh	NPC1 promoter act
Cn1ccsc1=NC(=O)c1ccc(Cl)cc1	?	16.9µM	?	?	14.1µM	?
CCOc1ccccc1NC(=O)C(NCCc1ccc(OC)cc1)c1ccccc1 (stereo not given)	-	26.9µM	-	?	.	-
O=C(N/N=C/c1c[nH]c2ccccc12)c1cc(-c2ccc3ccccc3c2)n[nH]1	-	9.5µM	-	-	-	-
O=C(Nc1cccc(-n2cnnn2)c1)c1cc(Cl)nc(Cl)c1	-	-	-	-	.	-
Cc1cc(NC(=O)C(C)C)n(-c2nc3ccccc3s2)n1	?	?	-	-	-	-
O=C(CCC(=O)N(CC(=O)NC1CCCC1)Cc1ccc(F)cc1)Nc1nccs1	-	-	-	-	.	-
O=C(NCc1ccccn1)c1cc(-c2ccc(Br)cc2)nc2ccccc12	-	?	-	?	-	-
Cc1c(C(=O)Nc2nc3ccccc3[nH]2)oc2ccccc12	4µM	3µM	?	?	10µM	?
